High-throughput results (PubChem)
The full list was thinned out, with hits kept by preference.
AMPAR-TARP mod: modulators of GluA2-stargazin AMPA receptor complexes, primary screen, cell-based, membrane potential dye | AID 1259245, 2017 | HEK293 GluA2+stargazin, membrane potential dye (FDSS), glutamate EC50; hits were called plate by plate, in both directions | hit rate 3.5% among 40,000 | Voltage-dependent calcium channel gamma-2 subunit (Mus musculus) + Glutamate receptor 2 … | calls only at 30 µM;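 active = any of four per-well response measures lying three or more SD from its plate-wide compound average, in either direction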
Target sequence (O88602 whole entry, looked up): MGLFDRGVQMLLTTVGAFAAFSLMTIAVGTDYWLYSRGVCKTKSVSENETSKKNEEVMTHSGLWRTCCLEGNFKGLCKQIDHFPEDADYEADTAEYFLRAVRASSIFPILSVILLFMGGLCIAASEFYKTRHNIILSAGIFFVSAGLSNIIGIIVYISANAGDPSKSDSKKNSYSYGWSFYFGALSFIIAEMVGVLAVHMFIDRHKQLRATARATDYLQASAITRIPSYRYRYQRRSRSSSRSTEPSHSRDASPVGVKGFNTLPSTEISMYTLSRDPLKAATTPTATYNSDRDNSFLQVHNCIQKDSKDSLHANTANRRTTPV
Target sequence (P19491 whole entry, looked up): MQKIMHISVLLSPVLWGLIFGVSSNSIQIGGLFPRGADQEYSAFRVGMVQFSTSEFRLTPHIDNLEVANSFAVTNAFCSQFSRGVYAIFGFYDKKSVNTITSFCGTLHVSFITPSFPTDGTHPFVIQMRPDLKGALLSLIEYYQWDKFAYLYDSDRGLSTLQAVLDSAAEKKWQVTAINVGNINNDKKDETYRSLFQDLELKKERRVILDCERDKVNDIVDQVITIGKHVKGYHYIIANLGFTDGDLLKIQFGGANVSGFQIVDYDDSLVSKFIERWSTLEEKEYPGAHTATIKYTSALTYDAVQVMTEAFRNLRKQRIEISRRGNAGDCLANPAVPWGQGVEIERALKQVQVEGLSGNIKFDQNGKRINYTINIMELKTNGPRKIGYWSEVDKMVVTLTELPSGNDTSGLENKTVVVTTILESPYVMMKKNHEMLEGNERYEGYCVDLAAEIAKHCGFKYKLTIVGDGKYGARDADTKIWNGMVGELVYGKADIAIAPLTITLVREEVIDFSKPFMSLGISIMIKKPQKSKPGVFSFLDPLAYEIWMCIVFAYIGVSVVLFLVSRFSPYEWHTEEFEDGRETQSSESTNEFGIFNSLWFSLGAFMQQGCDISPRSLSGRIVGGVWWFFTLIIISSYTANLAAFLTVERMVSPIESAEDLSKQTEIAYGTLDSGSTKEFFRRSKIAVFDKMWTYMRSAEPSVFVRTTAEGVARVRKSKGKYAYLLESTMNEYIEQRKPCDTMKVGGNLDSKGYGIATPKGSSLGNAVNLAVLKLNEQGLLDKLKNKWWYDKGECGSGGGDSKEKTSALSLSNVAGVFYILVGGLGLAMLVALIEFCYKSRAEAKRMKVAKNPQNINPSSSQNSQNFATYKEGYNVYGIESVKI
GIRK2 act: activators of NPY4-receptor-primed GIRK2 channels, summary, cell-based, HEK293, thallium flux. G protein-activated inward rectifier potassium channel 2 (Homo sapiens), P48051. HEK293 GIRK2/NPY4 cells, thallium flux fluorescence. activation (% efficacy), % for hits at 37.5 µM. 34,000 tested, under 10 active. AID 1259324, 2017;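 active = primary screen hit, no activity in plain HEK293 cells, and in GIRK2-only cells above 5% efficacy rising with concentration; inactive = the rest, including fluorescent compounds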;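 note: efficacy is normalized control-subtracted fluorescence 15 s after thallium addition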
Of the large screens only hits and unclear results are named; the others gave an inactive call.

Cc1cc(N(C)C)nc(NCCNC(=O)Nc2cccc(C(F)(F)F)c2)n1	AMPAR-TARP mod active
CCOc1ccc(S(=O)(=O)NCC(O)(c2ccccc2)C(F)(F)F)cc1F (stereo unspecified)	none
CNC(=O)C(=O)NCC1OCCCN1S(=O)(=O)c1ccc(OC)cc1 (stereo unspecified)	none (no result: GIRK2 act)
O=C(c1ccc([N+](=O)[O-])cc1)N(Cc1ccncc1)c1nc2ccc(F)cc2s1	AMPAR-TARP mod active
CCCCS(=O)(=O)N1CCN(c2ccc(Nc3cccc(C)n3)nn2)CC1	AMPAR-TARP mod active
COc1cc(/C=C2\Oc3cc(OC(C)=O)ccc3C2=O)cc(OC)c1OC	none (no result: GIRK2 act)
CCN1CCN(c2nc3c(c(=O)[nH]c(=O)n3C)n2CC(O)COc2ccc(Cl)cc2)CC1 (stereo unspecified)	AMPAR-TARP mod active (no result: GIRK2 act)
CN(C)C(CNC(=O)c1ccco1)c1ccccc1 (stereo unspecified)	none (no result: GIRK2 act)
CCOc1ccc2ccccc2c1C(=O)NC1CCCC(O)C1 (stereo unspecified)	AMPAR-TARP mod active
COCCn1c(=NC(=O)c2ccc(S(=O)(=O)C(C)C)cc2)sc2cc(OC)ccc21	none
CSc1ncccc1C(=O)N1CCC(CNC(=O)c2ccccc2F)CC1	AMPAR-TARP mod active
CSc1ncccc1C(=O)N1CCC(CNC(=O)C2(c3ccc(Cl)cc3)CCCC2)CC1	AMPAR-TARP mod active
Cc1cc(=O)[nH]c(-n2nc(C3CC3)cc2NC(=O)c2ccccc2C(F)(F)F)n1	none
Cc1ccc(S(=O)(=O)CCCC(=O)Nc2ccccc2Oc2ccccc2)cc1	AMPAR-TARP mod active
Cc1cc(C)c(N2CCN(C(=O)c3cc4cc(Br)ccc4oc3=O)CC2)c(C)c1	AMPAR-TARP mod active
C=CCCC(=O)NCC(O)Cc1ccccc1 (stereo unspecified)	none
Cc1c(C)n2c3c(=O)n(CC(N)=O)c(=O)n(C)c3nc2n1CCCn1ccnc1	AMPAR-TARP mod active
CCN(Cc1ccccc1)C(=O)CN1C(=O)N(c2ccc(C)cc2)S(=O)(=O)c2ccccc21	none (no result: GIRK2 act)
COC(=O)c1sccc1S(=O)(=O)N(CC(=O)Nc1ccc(OC)cc1)c1ccccc1	none
O=[N+]([O-])c1ccccc1S(=O)(=O)NCC1COC2(CCCCC2)O1 (stereo unspecified)	none
CC(=O)Nc1cccc(NC(=O)CSc2c(C)cnc3c2c(=O)n(C)c(=O)n3C)c1	none
CC(C)S(=O)(=O)c1ccc(C(=O)Nc2sc3c(c2C(N)=O)CCCC3)cc1	none
Cc1ccc(-n2nc3c(c2NC(=O)C(=O)NCc2ccccn2)CSC3)c(C)c1	none
O=c1ccc(-c2ccco2)nn1CCCNS(=O)(=O)c1ccc2c(c1)OCCO2	none
COC(=O)c1ccc2c(=O)n(Cc3ccc(C(=O)NC4CCCC4)cc3)c(=S)[nH]c2c1	none
O=C(NCCCN1CCCC1=O)C(=O)Nc1ccc(F)cc1F	none
CSc1ccccc1C(=O)Nc1ccc2c(c1)CN(C(=O)c1ccco1)CC2	none
Cc1cc(C)n(-c2cc(N3CCCC(C(=O)NCc4ccco4)C3)ncn2)n1 (stereo unspecified)	AMPAR-TARP mod active
CCc1ccc(S(=O)(=O)Nc2ccc3c(c2)N(C(=O)C(C)(C)C)CC3)s1	AMPAR-TARP mod active
CSc1cccc(NC(=O)NCCNc2nc(C)cc(N(C)C)n2)c1	none
Cn1c(=O)c2c(nc3n2CC(c2ccc(F)cc2)=NN3CCN2CCOCC2)n(C)c1=O	AMPAR-TARP mod active
Cc1cc(C)c2nc(N(Cc3ccccn3)C(=O)Cc3ccc(S(C)(=O)=O)cc3)sc2c1	none (no result: GIRK2 act)
COc1ccc2sc(N(CCN3CCOCC3)C(=O)c3ccc([N+](=O)[O-])o3)nc2c1	none (no result: GIRK2 act)
O=C(CSc1nnc(Cc2ccccc2)o1)NCC1CCCO1 (stereo unspecified)	none
CCCc1nnsc1C(=O)Nc1ccc2c(c1)CN(C(=O)c1ccco1)CC2	none
COc1ccc(S(=O)(=O)CC(=O)Nc2nc(-c3cc(Cl)ccc3Cl)cs2)cc1	none
COC(=O)c1ccc(NC(=O)c2nnn(-c3ccccc3)c2C)cc1	none
COc1ccc(S(=O)(=O)NCCCC(=O)O)cc1N(C)S(C)(=O)=O	none (no result: GIRK2 act)
Cc1cc(C)c2c(n1)nn1c(NCCc3ccccc3)cc(C)nc21	none
Cc1nnsc1C(=O)N1CCC(Cn2cnc3ccccc32)CC1	none
CCCc1c(C(=O)Nc2cccc(C(=O)OC)c2)nnn1-c1ccccc1	AMPAR-TARP mod active
O=C(Cc1cccs1)NNC(=O)c1cccn(Cc2ccc(Cl)c(Cl)c2)c1=O	AMPAR-TARP mod active
O=C(Nc1cccc(C(F)(F)F)c1)c1cc(-c2ccccc2)nc2ccccc12	none (no result: GIRK2 act)
C=CCN(CC=C)C(=O)c1cc(-c2ccccc2)nc2ccccc12	AMPAR-TARP mod active (no result: GIRK2 act)
CC(C)Sc1cccc(C(=O)Nc2nnc(-c3cccs3)o2)c1	none (no result: GIRK2 act)
Cn1c(=O)c2c(nc(N3CCN(Cc4ccccc4)CC3)n2CC(O)COc2ccc(Cl)cc2)n(C)c1=O (stereo unspecified)	AMPAR-TARP mod active (no result: GIRK2 act)
Cc1cc(C)n(CC2CCN(C(=O)Cc3ccc(SC(C)C)cc3)CC2)n1	none
CN(C(=O)C1COCC(=O)N1Cc1ccccc1)c1ccccc1 (stereo unspecified)	none
O=C(COc1ccc2c(c1)OCO2)NCCCn1nc(-c2ccccc2)ccc1=O	none
CC(C)(C)n1ncc2c(=O)n(NC(=O)/C=C/c3ccccc3)cnc21	AMPAR-TARP mod active
CC(C)(C)c1ccc(S(=O)(=O)Nc2ccc3c(c2)N(C(=O)C2CC2)CC3)cc1	AMPAR-TARP mod active
COC(=O)c1ccc(C)c(-n2c(N)c(C(=O)NC3CCCCC3)sc2=S)c1	none
COc1ccc(C2C(C#N)=C(SCC(C)C)NC3=C2C(=O)CC(C)(C)C3)cc1OC (stereo unspecified)	none (no result: GIRK2 act)
O=c1oc(-c2cccnc2)nc2ccc(Br)cc12	none
COc1ccc(S(=O)(=O)c2cnc(SCC(=O)Nc3ccc(C)cc3)[nH]c2=O)cc1Cl	none (no result: GIRK2 act)
CCN1CCN(c2nc3c(c(=O)n(C)c(=O)n3C)n2CC(O)COc2ccccc2)CC1 (stereo unspecified)	none (no result: GIRK2 act)
O=C(c1cc(=O)c2ccccc2o1)N(C(=O)N1CCCCC1)c1ccc(Cl)cc1	AMPAR-TARP mod active (no result: GIRK2 act)
Cn1c(=O)c2c(nc3n(CCN4CCOCC4)c(-c4ccccc4)cn23)n(C)c1=O	AMPAR-TARP mod active (no result: GIRK2 act)
COC(=O)CN1CCN(c2nc3c(c(=O)[nH]c(=O)n3C)n2Cc2cc(C)ccc2C)CC1	none (no result: GIRK2 act)
CC(C(=O)Nc1ccc(Cl)c(Cl)c1)N1C(=O)C2CC=C(Cl)CC2C1=O (stereo unspecified)	AMPAR-TARP mod active (no result: GIRK2 act)
COc1ccc(S(=O)(=O)N2CCN=C2SCc2ccccc2C)cc1	none (no result: GIRK2 act)
Cc1cc(C)c2c(n1)nn1c(NC(C)c3ccccc3)cc(C)nc21 (stereo unspecified)	none
O=C(NCCOc1ccc2nnc(-c3ccccc3)n2n1)Nc1cccs1	AMPAR-TARP mod active
COc1ccc([N+](=O)[O-])cc1NC(=O)c1ccccc1NS(=O)(=O)c1ccccc1	none
CCCS(=O)(=O)N1CCCc2cc(NS(=O)(=O)c3cc(C)ccc3OCC)ccc21	none (no result: GIRK2 act)
C=CCCC(=O)NCC#CCN1CCc2ccccc2C1	none
CC(C)c1cccc(C(C)C)c1NC(=O)c1ccc(O)cc1	none (no result: GIRK2 act)
O=C(Nc1ccc2c(c1)CN(C(=O)C1CC1)CC2)c1ccc2nsnc2c1	AMPAR-TARP mod active
CCOc1cc(C(=O)NCc2ccsc2)cc(OCC)c1OCC	none
